Assay results published in PubChem BioAssay AID1159580 (chemical genetic matrix, 2015).
Several values for one entry are separate records, joined by “and”; a condition that tells them apart may be missing. Identical values can stand only once. About 2,000 (36%) of roughly 5,500 compounds were called active. Roughly 18% stayed inconclusive and do not appear here. Rule as the data show it: active = normalized growth mostly below about 0.91 (no sharp cut-off); inconclusive = no clear call, values can overlap the other calls; inactive = mostly above about 0.92. The list shows a part of the results.

Experiment: chemical genetic growth profiling, strain panel (AID 1159580);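 also: tested at 20 µM; growth read once vehicle control cultures reached saturation at 30 °C; 1 = growth at the plate median or of vehicle wells; lower values mean less growth of the strain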
Details: S. cerevisiae deletion strains, growth OD

Measured: normalized growth

CN(C)CCC(c1ccccc1)c1ccccn1 (centres undefined)
inactive: locus YAL013W, strain DEP1, stronger effect = lower value 0.99 | locus YAL021C, strain ccr4, stronger effect = lower value 1.02 | locus YAL026C, strain drs2, stronger effect = lower value 1.02 | locus YAL030W, strain snc1, stronger effect = lower value 1 | locus YAL040C, strain CLN3, stronger effect = lower value 1.01 | locus YBL061C, strain skt5, stronger effect = lower value 1.01 | locus YBR009C, strain hhf1, stronger effect = lower value 1.01 | locus YBR021W, strain FUR4, stronger effect = lower value 1.01 | locus YBR023C, strain chs3, stronger effect = lower value 1.01 | locus YBR171W, strain sec66, stronger effect = lower value 1.03 | locus YBR229C, strain ROT2, stronger effect = lower value 1 | locus YBR231C, strain swc5, stronger effect = lower value 1.01 | locus YBR279W, strain paf1, stronger effect = lower value 1.01 | locus YCL011C, strain gbp2, stronger effect = lower value 1.01 | locus YCL016C, strain dcc1, stronger effect = lower value 1.02 | locus YCL029C, strain bik1, stronger effect = lower value 1 | locus YCL061C, strain MRC1 (second series), stronger effect = lower value 1.01 | locus YCL061C, strain MRC1, stronger effect = lower value 1.01 | locus YCL069W, strain vba3, stronger effect = lower value 1.01 | locus YCR088W, strain abp1, stronger effect = lower value 1 | locus YDL005C, strain med2, stronger effect = lower value 1.02 | locus YDL035C, strain GPR1, stronger effect = lower value 1.01 | locus YDL040C, strain nat1, stronger effect = lower value 1.01 | locus YDL074C, strain BRE1, stronger effect = lower value 0.991 | locus YDL101C, strain DUN1, stronger effect = lower value 1.01 | locus YDL134C, strain PPH21, stronger effect = lower value 1.01 | locus YDL185W, strain tfp1, stronger effect = lower value 1 | locus YDL192W, strain arf1, stronger effect = lower value 1.01 | locus YDR001C, strain nth1, stronger effect = lower value 1.01 | locus YDR069C, strain doa4, stronger effect = lower value 0.994 | locus YDR101C, strain arx1, stronger effect = lower value 1 | locus YDR137W, strain rgp1, stronger effect = lower value 1.03 | locus YDR150W, strain NUM1, stronger effect = lower value 1.01 | locus YDR159W, strain sac3, stronger effect = lower value 1.02 | locus YDR162C, strain NBP2, stronger effect = lower value 1.01 | locus YDR195W, strain ref2 0.981 | locus YDR297W, strain sur2, stronger effect = lower value 1 | locus YDR318W, strain mcm21, stronger effect = lower value 1.01 | locus YDR334W, strain swr1, stronger effect = lower value 1.01 | locus YDR335W, strain msn5, stronger effect = lower value 1.01 | locus YDR363W, strain ESC2, stronger effect = lower value 1.05 | locus YDR388W, stronger effect = lower value 1 | locus YDR392W, strain spt3, stronger effect = lower value 0.973 | locus YDR502C, strain sam2, stronger effect = lower value 0.994 | locus YEL003W, strain gim4, stronger effect = lower value 0.993 | locus YEL037C, strain rad23, stronger effect = lower value 1.02 | locus YEL061C, strain CIN8 (second series), stronger effect = lower value 1.01 | locus YEL061C, strain CIN8, stronger effect = lower value 1 | locus YER002W, strain NOP16, stronger effect = lower value 1.01 | locus YER015W, strain faa2, stronger effect = lower value 1.01 | locus YER016W, strain bim1, stronger effect = lower value 1.01 | locus YER110C, stronger effect = lower value 1 | locus YER111C, strain swi4, stronger effect = lower value 1.03 | locus YER155C, strain BEM2 (second series), stronger effect = lower value 1.02 | locus YER155C, strain BEM2, stronger effect = lower value 1 | locus YER167W, strain BCK2, stronger effect = lower value 1.01 | locus YFR010W, strain ubp6, stronger effect = lower value 1.01 | locus YGL078C, strain dbp3, stronger effect = lower value 0.991 | locus YGL086W, strain mad1, stronger effect = lower value 0.997 | locus YGL167C, strain pmr1, stronger effect = lower value 1.02 | locus YGL173C, strain kem1, stronger effect = lower value 1.01 | locus YGL227W, strain vid30, stronger effect = lower value 1.02 | locus YGL240W, strain doc1, stronger effect = lower value 0.999 | locus YGL248W, strain PDE1, stronger effect = lower value 1 | locus YGL253W, strain hxk2, stronger effect = lower value 1.02 | locus YGR135W, strain pre9, stronger effect = lower value 1.01 | locus YGR229C, strain SMI1, stronger effect = lower value 0.992 | locus YGR252W, strain gcn5, stronger effect = lower value 0.948 | locus YHR013C, strain ard1, stronger effect = lower value 1.03 | locus YHR027C, strain rpn1, stronger effect = lower value 1.03 | locus YHR030C, strain SLT2, stronger effect = lower value 1.01 and 0.972 | locus YHR079C, strain IRE1 (second series), stronger effect = lower value 1.01 | locus YHR079C, strain IRE1, stronger effect = lower value 0.975 | locus YHR094C, strain hxt1, stronger effect = lower value 1 | locus YHR129C, strain ARP1, stronger effect = lower value 0.998 | locus YHR142W, strain chs7, stronger effect = lower value 1.01 | locus YHR200W, strain rpn10, stronger effect = lower value 0.998 | locus YIL066C, strain RNR3, stronger effect = lower value 1.01 | locus YIL073C, strain SPO22, stronger effect = lower value 1.04 | locus YIL125W, strain kgd1, stronger effect = lower value 1.01 | locus YIR030C, strain dcg1, stronger effect = lower value 1.01 | locus YJL092W, strain hpr5, stronger effect = lower value 1.01 | locus YJL095W, strain BCK1 (second series), stronger effect = lower value 1.01 | locus YJL095W, strain BCK1, stronger effect = lower value 0.99 and 0.976 | locus YJL115W, strain asf1, stronger effect = lower value 1.01 | locus YJL129C, strain trk1, stronger effect = lower value 1.01 | locus YJL134W, strain LCB3, stronger effect = lower value 1.01 | locus YJL154C, strain vps35, stronger effect = lower value 1.01 | locus YJL164C, strain tpk1, stronger effect = lower value 1.01 | locus YJL166W, strain qcr8, stronger effect = lower value 1 | locus YJL168C, strain set2, stronger effect = lower value 1.01 | locus YJL187C, strain SWE1 (second series), stronger effect = lower value 1.01 | locus YJL187C, strain SWE1, stronger effect = lower value 1 | locus YJR043C, strain POL32, stronger effect = lower value 0.997
